Test results: PubChem BioAssay (EPA / NIEHS)
Active and inactive are the calls of the source. Rule for the calls: active = hit-call score of the fitted dose curve at least 0.9, where 1 is the maximum; inactive = score below 0.9.

What was measured:
Conditions in all cases: mRNA level, 48 h; actives raise or lower the signal
[1] = read-out: Lipoprotein lipase (LPL), LPL (gene 4023); assay: LTEA_HepaRG_LPL: Life Technologies and Expression Analysis (LTEA) Assay for Lipoprotein lipase (LPL) using HepaRG (AID 2283515)
In short: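 Differentiated human HepaRG cells in serum-free induction medium were exposed in duplicate for 48 h to eight half-log concentrations (top 100 uM) in 0.5% DMSO. LPL mRNA was quantified by TaqMan qRT-PCR, normalized to ACTB, GAPDH and POLR2A.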

[2] = read-out: MicroRNA 122 (MIR122), gene 406906; assay: LTEA_HepaRG_MIR122: Life Technologies and Expression Analysis (LTEA) Assay for MicroRNA 122 (MIR122) using HepaRG (AID 2283516); note: the transcript read is the microRNA miR-122
In short: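 Differentiated human HepaRG cells in serum-free induction medium exposed 48 h to 8 half-log concentrations from 100 uM in 0.5% DMSO, duplicate. MIR122 quantified by Fluidigm TaqMan qRT-PCR, normalised to ACTB, GAPDH, POLR2A; fold change fitted bidirectionally versus DMSO.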

[3] = read-out: matrix metalloproteinase-10 (MMP10), MMP10 (gene 4319); assay: LTEA_HepaRG_MMP10: Life Technologies and Expression Analysis (LTEA) Assay for matrix metalloproteinase-10 (MMP10) using HepaRG (AID 2283517)
In short: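 HepaRG, collagen I, ~100,000 cells/well; serum-free induction medium; 48 h exposure, duplicate, 8-pt half-log to 100 uM, 0.5% DMSO. Readout: TaqMan qRT-PCR, normalized to ACTB/GAPDH/POLR2A; bidirectional fit vs DMSO.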

MYC, MYC (gene 4609) = assay: LTEA_HepaRG_MYC: Life Technologies and Expression Analysis (LTEA) Assay for MYC using HepaRG (AID 2283518)
In short: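 Differentiated human HepaRG cells, plated 48 h then switched to serum-free induction medium, were exposed in duplicate for 48 h to 8-point half-log series up to 100 uM in 0.5% DMSO. MYC mRNA measured by qRT-PCR, normalized to ACTB/GAPDH/POLR2A.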

[4] = read-out: matrix metalloproteinase-3 (MMP3), MMP3 (gene 4314); assay: LTEA_HepaRG_MMP3: Life Technologies and Expression Analysis (LTEA) Assay for matrix metalloproteinase-3 (MMP3) using HepaRG (AID 2283519)
In short: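 Differentiated human HepaRG cells, plated 48 h on collagen I, were exposed in duplicate for 48 h in serum-free induction medium to eight half-log concentrations up to 100 uM in 0.5% DMSO. MMP3 mRNA was quantified by TaqMan qRT-PCR, normalised to ACTB, GAPDH and POLR2A.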

[5] = read-out: Paternally Expressed 10 (PEG10), PEG10 (gene 23089); assay: LTEA_HepaRG_PEG10: Life Technologies and Expression Analysis (LTEA) Assay for Paternally Expressed 10 (PEG10) using HepaRG (AID 2283520)
In short: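 Differentiated HepaRG cells exposed 48 h in serum-free induction medium to eight half-log concentrations topping at 100 uM, 0.5% DMSO, in duplicate. PEG10 mRNA quantified by TaqMan qRT-PCR, normalized to ACTB, GAPDH and POLR2A; bidirectional fit versus DMSO.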

[6] = read-out: Protein phosphatase 2A (PPP2R4), PTPA (gene 5524); assay: LTEA_HepaRG_PPP2R4: Life Technologies and Expression Analysis (LTEA) Assay for Protein phosphatase 2A (PPP2R4) using HepaRG (AID 2283522)
In short: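 Differentiated human HepaRG cells in serum-free induction medium were exposed 48 h to 8 concentrations (top 100 µM, half-log steps, duplicate) in 0.5% DMSO. PPP2R4 mRNA was measured by TaqMan qRT-PCR, normalised to ACTB, GAPDH and POLR2A, and fitted bidirectionally versus DMSO.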

[7] = read-out: Phosphatase and tensin (PTEN), PTEN (gene 5728); assay: LTEA_HepaRG_PTEN: Life Technologies and Expression Analysis (LTEA) Assay for Phosphatase and tensin (PTEN) using HepaRG (AID 2283523)
In short: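 Differentiated human HepaRG cells, plated 48 h then switched to serum-free induction medium, were exposed in duplicate for 48 h to eight half-log concentrations up to 100 uM in 0.5% DMSO. PTEN mRNA measured by TaqMan qRT-PCR, normalized to ACTB/GAPDH/POLR2A, bidirectional fit versus DMSO.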

[8] = read-out: solute carrier (SLC22A1), SLC22A1 (gene 6580); assay: LTEA_HepaRG_SLC22A1: Life Technologies and Expression Analysis (LTEA) Assay for solute carrier (SLC22A1) using HepaRG (AID 2283524)
In short: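 Human HepaRG cells were plated 48 h, switched to serum-free induction medium, then exposed in duplicate for 48 h to 8-point half-log series from 100 uM in 0.5% DMSO. SLC22A1 mRNA measured by qRT-PCR, normalized to ACTB/GAPDH/POLR2A, fitted bidirectionally versus DMSO.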

For `NC(N)=O`, which outcome [1] is on record?
The outcome was “inactive”.

And the outcome [2]?
The outcome was “inactive”.

What about the outcome [3] of the same molecule?
The outcome was “inactive”.

And the outcome (MYC, MYC (gene 4609))?
The outcome was “inactive”.

And the outcome [4]?
The outcome was “inactive”.

And the outcome [5]?
Its outcome is “inactive”.

What about the outcome [6] of the same molecule?
The outcome was “inactive”.

And the outcome [7]?
Its outcome is “inactive”.

What about the outcome [8] of the same molecule?
The outcome was “inactive”.

`C[C@@H](Oc1ccc(CNC(=O)c2cccnc2Oc2ccc3c(c2)OCO3)c(F)c1)C(=O)O` was tested. Which outcome [1] did it give?
The outcome was “inactive”.

And the outcome [2]?
The outcome was “inactive”.

And the outcome [3]?
The outcome was “inactive”.

What about the outcome (MYC, MYC (gene 4609)) of the same molecule?
The outcome was “inactive”.

And the outcome [5]?
Its outcome is “inactive”.

And the outcome [7]?
The outcome was “inactive”.

And the outcome [8]?
Its outcome is “inactive”.

How did the outcome [1] turn out when `Cn1c(=O)c2[nH]cnc2n(C)c1=O` was run?
Its outcome is “inactive”.

And the outcome [2]?
Its outcome is “inactive”.

What about the outcome [3] of the same molecule?
Its outcome is “inactive”.

And the outcome (MYC, MYC (gene 4609))?
The outcome was “inactive”.

And the outcome [4]?
The outcome was “inactive”.

What about the outcome [5] of the same molecule?
Its outcome is “inactive”.

What about the outcome [7] of the same molecule?
The outcome was “inactive”.

What about the outcome [8] of the same molecule?
Its outcome is “inactive”.

How did the outcome [1] turn out when `CCCCCCCC1CCC(=O)O1` (centres undefined) was run?
Its outcome is “inactive”.

And the outcome [2]?
The outcome was “inactive”.

And the outcome [3]?
The outcome was “inactive”.

What about the outcome (MYC, MYC (gene 4609)) of the same molecule?
The outcome was “inactive”.

And the outcome [4]?
Its outcome is “inactive”.

And the outcome [5]?
Its outcome is “inactive”.

What about the outcome [7] of the same molecule?
Its outcome is “inactive”.

What about the outcome [8] of the same molecule?
The outcome was “inactive”.

Which outcome [1] does the source give for `COS(C)(=O)=O` here?
Its outcome is “inactive”.

What about the outcome [2] of the same molecule?
The outcome was “inactive”.

What about the outcome [3] of the same molecule?
The outcome was “inactive”.

What about the outcome (MYC, MYC (gene 4609)) of the same molecule?
Its outcome is “inactive”.

And the outcome [4]?
The outcome was “inactive”.

What about the outcome [5] of the same molecule?
Its outcome is “inactive”.

What about the outcome [7] of the same molecule?
Its outcome is “inactive”.

And the outcome [8]?
Its outcome is “inactive”.

What does the source list for `Nc1ccn([C@@H]2O[C@H](CO)[C@@H](O)[C@@H]2O)c(=O)n1`?
outcome [1]: inactive; outcome [2]: inactive; outcome [3]: inactive; outcome (MYC, MYC (gene 4609)): inactive; outcome [4]: inactive; outcome [5]: inactive; outcome [7]: inactive; outcome [8]: inactive

What does the source list for `C=CCc1cc(S(=O)(=O)c2ccc(O)c(CC=C)c2)ccc1O`?
AC50 [1]: 93.4 µM (active); AC50 [2]: 82 µM (active); AC50 [3]: 93.2 µM (active); AC50 (MYC, MYC (gene 4609)): 90 µM (active); AC50 [4]: 92.2 µM (active); AC50 [5]: 71 µM (active); AC50 [7]: 50 µM (active); AC50 [8]: 89 µM (active)

With `O=C(O)c1cccc(C[C@@H]2COc3ccc(OCc4nc5cc(F)ccc5s4)cc3[C@@H]2O)c1` as the molecule, how does the outcome [1] read?
The outcome was “inactive”.

And the outcome [2]?
The outcome was “inactive”.

What about the outcome [3] of the same molecule?
Its outcome is “inactive”.

And the outcome (MYC, MYC (gene 4609))?
The outcome was “inactive”.

And the outcome [4]?
Its outcome is “inactive”.

And the AC50 [5]?
Its AC50 is 50 µM (active).

And the outcome [7]?
Its outcome is “inactive”.

And the AC50 [8]?
Its AC50 is 93.4 µM (active).

Which results are given for `OCCOCCOCCO`?
outcome [1]: inactive; outcome [2]: inactive; outcome [3]: inactive; outcome (MYC, MYC (gene 4609)): inactive; outcome [4]: inactive; outcome [5]: inactive; outcome [7]: inactive; outcome [8]: inactive

What does the source list for `CCCC(CCC)C(=O)O`?
outcome [1]: inactive; outcome [2]: inactive; outcome [3]: inactive; outcome (MYC, MYC (gene 4609)): inactive; outcome [4]: inactive; outcome [5]: inactive; outcome [7]: inactive; outcome [8]: inactive

`NC(=O)N1c2ccccc2C=Cc2ccccc21` was tested. Which outcome [1] did it give?
Its outcome is “inactive”.

What about the outcome [2] of the same molecule?
Its outcome is “inactive”.

And the outcome [3]?
Its outcome is “inactive”.

What about the outcome (MYC, MYC (gene 4609)) of the same molecule?
The outcome was “inactive”.

What about the outcome [4] of the same molecule?
The outcome was “inactive”.

And the outcome [5]?
The outcome was “inactive”.

And the outcome [7]?
Its outcome is “inactive”.

What about the outcome [8] of the same molecule?
Its outcome is “inactive”.

`c1ccc2cc3ccccc3cc2c1` was tested. Which outcome [1] did it give?
Its outcome is “inactive”.

And the outcome [2]?
The outcome was “inactive”.

And the outcome [3]?
Its outcome is “inactive”.

What about the outcome (MYC, MYC (gene 4609)) of the same molecule?
Its outcome is “inactive”.

And the outcome [4]?
The outcome was “inactive”.

And the outcome [5]?
Its outcome is “inactive”.

What about the outcome [7] of the same molecule?
Its outcome is “inactive”.

And the outcome [8]?
Its outcome is “inactive”.

Which AC50 [1] does the source give for `CCCCN1C(=O)[C@@H]([C@H](O)C2CCCCC2)NC(=O)C12CCN(Cc1ccc(Oc3ccc(C(=O)O)cc3)cc1)CC2` here?
The AC50 was 1.71 µM (active).

And the AC50 [2]?
Its AC50 is 3.52 µM (active).

And the AC50 [3]?
The AC50 was 11.9 µM (active).

And the AC50 (MYC, MYC (gene 4609))?
The AC50 was 7.67 µM (active).

What about the AC50 [4] of the same molecule?
Its AC50 is 0.267 µM (active).

What about the AC50 [5] of the same molecule?
The AC50 was 1.01 µM (active).

And the AC50 [7]?
The AC50 was 2.98 µM (active).

What about the AC50 [8] of the same molecule?
Its AC50 is 1.72 µM (active).

What does the source list for `CNC(C)=O`?
outcome [1]: inactive; outcome [2]: inactive; outcome [3]: inactive; outcome (MYC, MYC (gene 4609)): inactive; outcome [4]: inactive; outcome [5]: inactive; outcome [7]: inactive; outcome [8]: inactive

With `COCc1nnc(-c2ccc[n+]([O-])c2)n1-c1c(Cl)c(Cl)cc2[nH]c(=O)c(=O)[nH]c12` as the molecule, how does the outcome [1] read?
Its outcome is “inactive”.

And the outcome [2]?
Its outcome is “inactive”.

And the outcome [3]?
The outcome was “inactive”.

And the outcome (MYC, MYC (gene 4609))?
Its outcome is “inactive”.

And the outcome [4]?
Its outcome is “inactive”.

And the outcome [5]?
Its outcome is “inactive”.

What about the outcome [7] of the same molecule?
Its outcome is “inactive”.

What about the outcome [8] of the same molecule?
Its outcome is “inactive”.

How did the outcome [1] turn out when `C=CN1CCCC1=O` was run?
The outcome was “inactive”.

And the outcome [2]?
The outcome was “inactive”.

What about the outcome [3] of the same molecule?
The outcome was “inactive”.

What about the outcome (MYC, MYC (gene 4609)) of the same molecule?
The outcome was “inactive”.

What about the outcome [4] of the same molecule?
The outcome was “inactive”.

And the outcome [5]?
Its outcome is “inactive”.

And the outcome [7]?
The outcome was “inactive”.

And the outcome [8]?
Its outcome is “inactive”.

With `CC(C)CC(C)O` (centres undefined) as the molecule, how does the outcome [1] read?
Its outcome is “inactive”.

And the outcome [2]?
The outcome was “inactive”.

And the outcome [3]?
The outcome was “inactive”.

And the outcome (MYC, MYC (gene 4609))?
Its outcome is “inactive”.

What about the outcome [4] of the same molecule?
Its outcome is “inactive”.

And the outcome [5]?
Its outcome is “inactive”.

And the outcome [7]?
The outcome was “inactive”.

What about the outcome [8] of the same molecule?
The outcome was “inactive”.

`NNC(=O)c1ccncc1` was tested. Which outcome [2] did it give?
The outcome was “inactive”.

And the outcome [3]?
Its outcome is “inactive”.

What about the outcome (MYC, MYC (gene 4609)) of the same molecule?
Its outcome is “inactive”.

What about the outcome [4] of the same molecule?
The outcome was “inactive”.

What about the outcome [5] of the same molecule?
The outcome was “inactive”.

And the outcome [6]?
Its outcome is “inactive”.

What about the outcome [7] of the same molecule?
Its outcome is “inactive”.

What about the outcome [8] of the same molecule?
Its outcome is “inactive”.
